# This excerpt belongs to a sample that is enriched for hits.
# AmpC detergent: inhibitors of E. coli AmpC beta-lactamase with detergent | AID 485294 | 370,000 tested, 0.041% active | Potency, µM (highest dose often 114 µM), inactives show at the highest dose activity change, negative = inhibition, actives largely listed as inhibitors | AmpC hydrolysis of nitrocefin, absorbance 480 nm, 0.01% Triton;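 note: potency is the fitted concentration of half-maximal effect; 0% = no-compound wells and -100% = no-enzyme wells; nearly all actives have a fitted effect of over 25% in size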
# Target sequence (P00811 whole entry, looked up): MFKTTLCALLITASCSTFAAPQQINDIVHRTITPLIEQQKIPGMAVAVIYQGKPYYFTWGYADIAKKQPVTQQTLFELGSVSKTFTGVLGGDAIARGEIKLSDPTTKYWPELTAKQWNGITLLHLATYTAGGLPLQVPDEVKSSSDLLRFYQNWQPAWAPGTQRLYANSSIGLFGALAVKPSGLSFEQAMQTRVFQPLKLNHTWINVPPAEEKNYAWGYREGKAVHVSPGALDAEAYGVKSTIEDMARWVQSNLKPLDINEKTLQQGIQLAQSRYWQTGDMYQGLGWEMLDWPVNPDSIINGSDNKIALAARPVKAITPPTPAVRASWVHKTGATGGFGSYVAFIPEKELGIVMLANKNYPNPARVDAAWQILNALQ
#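 20 mM phosphate pH 7.0 + 0.01% (detergent screen) or 0.0001% Triton X-100; 5.3 nM AmpC reagent; cpd preinc 15 min RT; nitrocefin (800 uM stock) to start; A480 q20 s × 4 min; Activity was normalised to no-enzyme and no-compound control wells.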
# SARS PLP yeast: inhibitors of SARS-CoV papain-like protease in yeast; S. cerevisiae expressing SARS-CoV PLpro, growth rescue; Potency, µM (top dose mostly 32.9 µM), without a hit: at the top dose activity, positive = growth rescue, hits mostly activators; 330,000 tested, 0.19% active; AID 485353; calls by dose curve; note: potency is the fitted concentration of half-maximal effect; 0% is about no effect; nearly all actives have a fitted effect of over 55% in size
# AMA1-RON2 inh: inhibitors of Plasmodium falciparum AMA1-RON2 interaction | AlphaScreen AMA1-biotinylated RON2 peptide binding | Potency, µM (series often up to 58.2 µM), for the others: at the highest dose activity change, negative = inhibition, hits mostly inhibitors | 360,000 tested, 0.2% active | AID 720542;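 note: potency is the fitted concentration of half-maximal effect; 0% = vehicle wells and -100% = peptide control; nearly all actives have a fitted effect of over 45% in size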
#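 AMA1 (3D7) with his tag at 25 nM final met compounds first, then biotinylated RON2 peptide at 25 nM; detection used donor plus acceptor beads, 10 µg/mL apiece, read by AlphaScreen after 30 min at room temperature.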
# Cycloheximide cs: affects cycloheximide protein synthesis inhibition readout, counter-screen | cell reporter, cycloheximide protein synthesis inhibition counterscreen | max response, % | 300,000 tested, 12% active | AID 2314; in the data active = max response mostly above about 13%, no sharp cut-off; inactive = mostly below about 14%; note: read at 38.3 µM for the half of the compounds with a filed dose; 0% is about no effect
# AmpC no deterg: AmpC beta-lactamase inhibition without detergent. AmpC nitrocefin hydrolysis, absorbance 480 nm, 0.0001% Triton. Potency, µM (titrated, usually from 57.1 µM), without a hit: at the top dose activity change, negative = inhibition, actives largely listed as inhibitors. 330,000 tested, 0.52% active. AID 485341;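 note: potency is the fitted concentration of half-maximal effect; plate controls were no compound for no effect and no enzyme for full effect; nearly all actives have a fitted effect of over 20% in size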
#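 AmpC (5.3 nM in the dispensed reagent) in 20 mM phosphate pH 7.0 with 0.01% (detergent screen) or 0.0001% Triton X-100 was preincubated with compounds for 15 min at room temperature. Nitrocefin was then added from an 800 uM solution, and hydrolysis was followed at 480 nm.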
# Shiga toxin inh: inhibitors of Shiga toxin in Vero cells. Vero cells, Shiga toxin protein synthesis inhibition reporter. inhibition, % at 38.7 µM. 290,000 tested, 9.2% active. AID 2315; in the data active = inhibition mostly above about 28%, no sharp cut-off; inactive = mostly below about 43%; note: 0% is about no effect
# * = called active by the depositor; ? = inconclusive; nt = not tested or not shown; [ ] = remark or other dose. Unless noted, calls come from the whole dose curve; as a rule, active = well fitted curve in the direction sought with a large enough effect; inconclusive = small, poorly fitted or top-dose-only effect, or another doubt; inactive = no such curve, though single readings can be large; an effect the other way counts as inactive or inconclusive.
SMILES,AmpC detergent,SARS PLP yeast,AMA1-RON2 inh,Cycloheximide cs,AmpC no deterg,Shiga toxin inh
COc1ccc(N2C(=O)c3cc4ccccc4cc3C2=O)cc1,-10.4%,0.2%,-8.2%,-1.8,-9.6%,-5.1
CSc1ncc(C(=O)Nc2cccc(Cl)c2C)c(C)n1,1.5%,-0.9%,17.4%,15.1,-21.9%,3.8
Cc1ccccc1C(=O)Nc1cccc(NC(=O)c2ccccc2[N+](=O)[O-])c1,-13.6%,-1.5%,3.8%,-2.0,-41.6%,-4.1
Cc1ccc(Nc2nc3ccccc3n3nnnc23)cc1,5.9%,-1.1%,7.1%,25.6*,-57.9%,71.5*
CCn1c(SCC(=O)NC2CCCCC2)nnc1-c1cccnc1,0.0%,-3.3%,19.0%,0.9,-14.3%,1.1
C=C(C)CNC(=S)N/N=C(\C)c1ccc(OC)cc1,?,-29.1%,3.5%,5.7,-46.3%,8.7
c1ccc2c(c1)nc(NCC1CCCO1)c1nnnn12 (centres undefined),0.2%,-16.1%,27.6%,21.5*,-9.3%,58.4*
CC(=O)Oc1ccc(NC(=O)Cc2ccccc2)c(C(=O)O)c1,-5.3%,1.3%,9.4%,-2.0,-13.5%[2.29 µM],-7.4
O=C1CCn2nc(-c3ccc(Cl)cc3)cc2N1,2.1%,-13.0%,-9.1%,44.2*,-14.7%,78.7*
CCN1CCN(c2ccc(S(=O)(=O)N3CCOCC3)cc2NC(=O)C2CCC(C(C)(C)C)CC2)CC1 (centres undefined),nt,nt,-2.5%,nt,nt,nt
C/C(=N\NC(=O)c1ccc(Cn2cc([N+](=O)[O-])cn2)o1)c1cccc(NC(=O)C(C)C)c1,5.0%,2.9%,-0.7%,5.4,-30.2%,0.0
CSc1ccc(/C=N/n2c(Cc3ccc(Br)cc3)n[nH]c2=S)cc1,?,-1.5%,28.6%,0.3,-42.2%[11.4 µM],-2.2
Cc1cccc(OCCNc2ncccc2[N+](=O)[O-])c1,nt,nt,-0.6%,nt,nt,nt
CC(=O)N(C)c1ccc(NC(=S)NCC(C)C)cc1,-7.0%,0.7%,1.7%,15.2*,-20.0%[2.29 µM],35.3
O=C(/C=C/c1ccc2c(c1)OCO2)c1ccccn1,-6.6%,-0.5%,0.0%,71.7*,-30.7%,97.0*
O=C(c1ccc(C(=O)N2CCOCC2)s1)N1CCOCC1,-0.7%,-3.5%,3.7%,-0.3,-9.4%,-7.9
Cc1cccc(C)c1Nc1ncnc2ccccc12,1.7%,1.1%,-0.2%,-1.6,-15.6%,-5.4
CC(=O)n1nc(-c2ccccc2)nc1NCc1ccc(F)cc1,-5.4%,-2.2%,-0.1%,19.5*,-21.3%,45.5
O=C(O)Cc1sc(Nc2ccccc2)nc1-c1cccs1,-14.3%,-1.8%,32.8%,25.8*,-24.3%,64.8*
Fc1ccc(CNc2ccccn2)cc1,-4.1%,3.9%,-3.1%,19.6*,-12.0%,26.4*
CC1(C)Cc2c(sc(NC(=O)c3ccccc3)c2C(=O)O)CO1,6.0%,-1.6%,-2.0%,60.8*,-32.8%,114.5*
CN1N=C(C(=O)N2CCCC(N3CCN(c4ccc(F)cc4)CC3)C2)CCC1=O (centres undefined),-7.1%,-5.8%,12.2%,1.0,14.7%,-1.3
O=C(CC(SCCO)c1ccc(F)cc1)c1ccco1 (centres undefined),-0.1%,-12.1%,3.5%,52.5*,19.5%,104.2*
CSCCC(C(=O)NC1CCCC1)n1c(-c2ccncc2)nc2ccccc21 (centres undefined),nt,nt,6.3%,nt,nt,nt
CC[n+]1c(/C=C/c2ccc(OC(C)=O)c(OC)c2)ccc2ccccc21,-3.2%,-0.6%,-0.9%,40.0*,9.4%,61.2*
CCCCN(CCCC)C(=O)CSc1nnc2n(C)c(=O)c3c4c(sc3n12)CCCC4,-8.5%,-18.6%,-5.8%,-0.7,-5.6%,9.7
Cc1ccc(NC(=O)NCCCCc2ccccc2)cc1,-2.4%,-6.1%,-2.2%,17.0,-30.7%,29.2*
CN1CCC(N(C)C(=S)Nc2ccc(F)cc2)CC1,-14.3%,2.4%,-2.4%,-0.8,-16.1%,-3.3
Cc1cccc(C(C(=O)NCc2ccc(F)cc2)N(C(=O)c2csnn2)C2CC2)c1 (centres undefined),-12.1%,2.3%,-3.1%,-2.4,8.9%,10.1
COc1cccc(/C=N/N=C(\N)c2nonc2N)c1O,?,0.1%,70.1%,35.3*,-11.8%,115.7*

# Screens: PubChem, National Center for Advancing Translational Sciences (NCATS)
